# Measured values published in PubChem BioAssay (NCATS).
# Results filed as inconclusive are left out. The source made the active and inactive calls. Calls follow the shape of the dose curve; as a rule, active = well fitted inhibition curve with a large enough effect; inconclusive = small, poorly fitted or top-dose-only effect; inactive = no such curve, though single readings can be large or run the other way. *1 amine or outer side, *2 acyl side, *3 side chain or, on linkers, in order; H or OH if unused. Where a SMILES comes first, the peptide text is derived from it. [ ]: non-standard residue; d: D form. X13 = O=C(C(CC(O)CO)O[*:1])[*:2]; NMeV = CN[CH](C(=O)O)C(C)C; NMeA = CN[CH](C)C(=O)O; βAla = NCCC(=O)O
# Test system: Zika virus NS2B-NS3 protease (unlinked complex)
# Assay: Primary screen GU Rhodamine qHTS for Zika virus inhibitors: Unlinked NS2B-NS3 protease assay (AID 1347159); also: nearly all actives have a fitted effect of over 60% in size
# Conditions: Recombinant ZIKV NS2B-NS3 protease, Rhodamine110 substrate fluorescence; series mostly up to 107 µM; activity change, negative = inhibition: at the top concentration
# Outline: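 Buffer 10 mM Tris-HCl pH 8.0, 0.01% Tween 20. Unlinked protease 25 nM; compound preincubation 15 min, RT, protected from light. Substrate Rhod110, 1.5 microM; ~15% conversion in 15 min.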
# % is scaled to controls: 0 for no effect and ±100 for the full control effect.
row,SMILES,"activity change, negative = inhibition"
1,NC1=NC2(c3cc(NC(=O)c4ccc(F)cn4)ccc3F)COCC2CS1 (stereo not given),24.4% (inactive)
2,COc1ccnc(CCc2nc3ncccc3[nH]2)c1,43.7% (inactive)
3,CC(C)/C=C1/NC(=O)C(C(C)C)n2c1nc1c(O)cccc1c2=O (stereo not given),10.7% (inactive)
4,CCC(C)C(=O)OC[C@H]1O[C@H](O[C@H]2O[C@H](CO)[C@@H](O)[C@H](O)[C@H]2O)[C@H](O)[C@@H](O)[C@@H]1O (stereo not given in full),5.2% [at 57.1 µM] (inactive)
5,CCc1nn(CCO)c(CC)c1Oc1cc(C#N)cc(C#N)c1,1.06% (inactive)
6,CCC(C)C1NC(=O)C2CCCN2C(=O)C(CC(O)CO)OC(=O)CCNC(=O)C(C)N(C)C(=O)C(C(C)C)N(C)C1=O (stereo not given) (cyclo([X13]PI[NMeV][NMeA][βAla]); configuration not given here),9.57% [at 32.5 µM] (inactive)
7,C=C1CC[C@]2(C(=O)O[C@@H]3O[C@H](CO)[C@@H](O)[C@H](O)[C@H]3O)CC[C@]3(C)C(=CCC4[C@@]5(C)C[C@H](O)[C@@H](O[C@@H]6O[C@H](C(=O)O)[C@@H](O)[C@H](O)[C@H]6O)[C@](C)(C=O)C5CC[C@]43C)C2C1 (stereo not given in full),11.7% [at 32.5 µM] (inactive)
8,Cc1cn2cc(CC(=O)N3CCC4(CC3)CN(Cc3ccc(-n5nccn5)cc3Cl)C4)nc2s1,3.52% (inactive)
9,C=C1[C@H](OC(C)=O)[C@H]2[C@@H](OC(=O)c3ccccc3)[C@@H](C)C[C@]2(O)[C@@H](OC(C)=O)[C@H](C)/C=C/C(C)(C)C(=O)[C@H](OC(C)=O)[C@H]1OC(C)=O,5.16% [at 32.5 µM] (inactive)
10,COC(=O)C[C@H]1C(C)(C)[C@H](OC(=O)C(C)C)C2CC3=C4CC(=O)O[C@@H](c5ccoc5)[C@]4(C)CCC3[C@@]1(C)C2=O (stereo not given in full),8.59% [at 57.1 µM] (inactive)
